Common to all, as to experiment: NCI-60 one-dose screen, 48 h (100 = growth as untreated, 0 = no growth, -100 = all killed)
What all share (conditions): 10 µM unless noted

In assay [1] the test system is SK-MEL-2 melanoma.
Assay [2] relates to EKVX NSCLC.
Assay [3] deals with SN12C renal.
The subject of assay [4] is UO-31 renal.
For assay [5], the system named is TK-10 renal.
Assay [6] concerns ACHN renal.
The test system of assay [7] is CAKI-1 renal.
The subject of assay [8] is A498 renal.
Assay [9] deals with CCRF-CEM leukemia.
The subject of assay [10] is MOLT-4 leukemia.

Among the data in PubChem BioAssay (NCI) are growth values, retold here.

This is part of a sample that, as a whole, favours compounds with a hit. Of some 83,000 tested, about 20% had one in any assay.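 The endpoint reported here, percent growth, reads 100 for growth as untreated, 0 for no net growth and -100 for all cells dead.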 Values without a mark were called inactive. Activity calls are given as the source filed them. The calls were made as follows: active = growth percent below 10; inactive = the rest.

With `CC(C)(C)n1cc(-c2ccnc(NCCCNS(=O)(=O)c3cccc(F)c3)n2)c(-c2ccc(Cl)c(O)c2)n1`, the growth is 98.4% in [1]; 80.5% in assay [2]; 90.9% in assay [3]; 101% in assay [4]; 152% in assay [5]; 97% in [6]. Further, the growth in [7] was 95.8%; in assay [8] it was 91.4%; in assay [9], 71.4%; in [10], 77.4%.
With `CC(C)(C)c1ccc(-c2nnc(-c3nc4ccccc4nc3Cl)o2)cc1`, the growth in [1] is 63.8%; in assay [2], 99.2%; in assay [3], 86.2%; in [4], 79.4%; in assay [5], 107%; in assay [6], 102%. The growth in [7] is 89.2%; in assay [8], 89.4%; in assay [9], 103%; in assay [10], 101%.
Consider `O=C(c1ccc(O)cc1)[C@@H]1CN[C@@]2(C(=O)Nc3ccccc32)[C@H]1c1ccc(F)cc1`, for which the growth is 104% in [1]; 91.9% in assay [2]; 98.6% in [3]; 77.3% in assay [4]; 123% in assay [5]; 94.5% in assay [6]. Besides, the growth was 106% in assay [7], 112% in [8], 99.2% in assay [9] and 90.5% in assay [10].
In the case of `C#Cc1nc(/C=C/C(=O)c2nccn2C)cs1`, the growth in assay [1] is 18.6%; in [2], -59.4% (active); in assay [3], -47.2% (active); in assay [4], -80.7% (active); in assay [5], -18.8% (active); in assay [6] it was -94% (active). In addition, the growth in [7] was -55.7% (active); in assay [8], -88.1% (active); in assay [9], -21.6% (active); in assay [10], -31.2% (active).
As to `CC1(C)CC[C@]2(C(=O)N3CCOCC3)CC[C@]3(C)C(=CC[C@@H]4[C@@]5(C)C/C(=C/c6ccccn6)C(=O)C(C)(C)[C@@H]5CC[C@]43C)[C@@H]2C1`, the growth was 82.9% in [1]; 56.1% in [2]; 67.7% in [3]; 42% in [4]; 70.2% in assay [5]; 76.9% in assay [6]. The growth is 28.9% in assay [7], -3.14% (active) in assay [8], 44.5% in assay [9] and 25% in assay [10].
`Nc1nc(Nc2ccccc2SSc2ccccc2Nc2nc(N)nc(-c3cccc(Br)c3)n2)nc(-c2cccc(Br)c2)n1`: the growth in assay [1] is 109%; in [2], 42.8%; in assay [3], 63.7%; in assay [4], -7.87% (active); in assay [5], 104%; in assay [6] it was 50.1%. Further, the values for the growth in [7], in assay [8] and in [10] were 21.6%, 72% and 52%, respectively.
Turning to `O=C1[C@@H]2Cc3c([nH]c4ccccc34)[C@H](c3c(Cl)cccc3Cl)N2C(=O)CN1C1CCN(CC2CCCCC2)CC1`, the growth in [1] is 105%; in assay [2] it was 90.7%; in [3], 61.4%; in [4], 69.7%; in assay [5], 139%; in [6], 51.3%. The growth was 76.7% in assay [7], 87.1% in assay [8] and 19.5% in assay [10].
For the compound `Clc1cccc(/C=N/Nc2nc(N/N=C/c3cccc(Cl)c3Cl)nc(N3CCCCC3)n2)c1Cl`, the growth is 114% in assay [1]; 89% in assay [2]; 80.7% in assay [3]; 93.2% in [4]; 91.2% in [5]; 83.7% in [6]. For the same compound, the growth was 84.1% in [7], 92.5% in assay [8] and 84.3% in [10].
`O=c1[nH]c2ccccc2cc1CSc1ccccc1Nc1nccc(-c2ccc(Cl)cc2)n1`: the growth in assay [1] was 113%; in assay [2], 88.6%; in assay [3], 94.9%; in assay [4] it was 83.3%; in assay [5], 115%; in assay [6] it was 81.5%. Also, the values for the growth in [7], in assay [8] and in [10] were 80.6%, 85.5% and 100%, respectively.
As to `CCCCCc1ccc(S(=O)(=O)Nc2cccc(-c3csc(NC(=O)CCCCCN4CCN(CCO)CC4)n3)c2)cc1`, the growth is 105% in assay [1]; 81% in [2]; 85.2% in assay [3]; 88.4% in [4]; 127% in assay [5]; 99.4% in [6]. In addition, the growth is 95.3% in assay [7], 76.8% in assay [8] and 14.7% in assay [10].
`CN(C)C(=O)c1cc(-c2ccc3ncnc(NCc4ccccc4)c3c2)cnc1N`: the growth in assay [1] was 95.2%; in [2] it was 47.9%; in assay [3], 56.7%; in [4] it was 50.6%; in assay [5], 21.9%; in assay [6], 69.2%. The growth in [7] is 27.2%; in assay [8], -2.78% (active); in [10], 96.8%.
As for `CCCn1cnc2c(c1=N)C(c1ccc(Cl)cc1)c1sc3c(CC)cccc3c1O2` (configuration not stated), the growth in assay [1] was 22.5%; in assay [2], 43%; in [3], 27.8%; in [4] it was 32.4%; in assay [5], 61.1%; in assay [6], 35.3%. For the same compound, the growth in assay [7] was 32.2%; in assay [8], -8.25% (active); in assay [10], 10%.
`COc1ccc(S(=O)(=O)NCCCNc2nccc(-c3[nH]c(-c4ccccc4)nc3-c3ccc(Cl)c(O)c3)n2)cc1`: the growth was 15.4% in [1]; 113% in assay [2]; 84.2% in assay [3]; 116% in [4]; 126% in assay [5]; 96.2% in assay [6]. Besides, the values for the growth in assay [7], in assay [8] and in [10] were 102%, 116% and 51.2%, respectively.
